High-throughput results (PubChem)
GPR151 activ = activators of human GPR151 | actives 1% (n = 650,000) | Q8TDV0 | activation, % at 11.2 µM | PathHunter beta-arrestin GPR151 cells, luminescence; in the data active means activation above about 4.9%
TEAD-YAP block = TEAD-YAP interaction inhibition; HEK-TIYL cells, TEAD-Gal4/YAP UAS-luciferase luminescence; inhibition, % at 9.12 µM; actives 1.4% (n = 640,000); in the data active means inhibition above about 32%
FBW7 activator = activators of human E3 ligase FBW7. AlphaScreen FBW7–phospho-cyclin E peptide binding, activator screen. actives 0.13% (n = 650,000). Q969H0. normalized activity (activation), % at 26.1 µM; in the data active means normalized activity above about 1.9%;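 further: purified mutant Fbw7 with reduced substrate affinity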
MITF inh = inhibitors of human MITF | O75030 | AlphaScreen MITF homodimerization, bead proximity signal | AID 1259374 | actives 0.91% (n = 650,000) | inhibition, % at 2.6 µM; in the data active means inhibition above about 50%
Target sequence (O75030 whole entry, looked up): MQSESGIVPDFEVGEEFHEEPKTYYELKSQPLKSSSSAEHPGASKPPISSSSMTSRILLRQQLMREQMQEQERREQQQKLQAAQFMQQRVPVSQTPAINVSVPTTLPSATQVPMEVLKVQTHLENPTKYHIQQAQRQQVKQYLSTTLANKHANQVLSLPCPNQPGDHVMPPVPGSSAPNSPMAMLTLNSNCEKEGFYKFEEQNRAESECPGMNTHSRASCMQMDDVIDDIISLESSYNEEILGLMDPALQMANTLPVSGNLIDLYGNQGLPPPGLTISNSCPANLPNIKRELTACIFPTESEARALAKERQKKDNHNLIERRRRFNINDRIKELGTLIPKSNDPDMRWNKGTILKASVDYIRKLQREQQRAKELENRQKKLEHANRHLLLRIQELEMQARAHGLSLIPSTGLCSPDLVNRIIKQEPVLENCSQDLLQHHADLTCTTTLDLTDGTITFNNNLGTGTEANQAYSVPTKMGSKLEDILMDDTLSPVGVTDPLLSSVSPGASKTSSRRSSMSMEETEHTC
Numbers stand for hits; n = inactive; ! = repeats disagree. The list is not random: actives were taken first. Their share in the collection is about 3.5%.

SMILES | GPR151 activ | TEAD-YAP block | FBW7 activator | MITF inh
N#CC1=C(N)Oc2ccc3ccccc3c2C1c1cccnc1 (stereo not given) | n | 57.3 | n | n
CCN(CC)S(=O)(=O)c1cccc(C(=O)N/N=C/c2cccc(O)c2O)c1 | n | n | n | 71
Cn1c(SCC(N)=O)nnc1-c1cccc([N+](=O)[O-])c1 | n | n | n | n
COc1ccc(NC(=O)Cn2cnc3c(cnn3C)c2=O)cc1OC | n | n | n | n
CC(C)n1cnc2c(NCc3ccccc3)nc(Nc3cccc(N(C)C)c3)nc21 | n | n | n | n
Cc1ccc(S(=O)(=O)N2CCN(c3ccc(C(N)=O)cc3[N+](=O)[O-])CC2)cc1 | n | 37 | n | n
COc1ccc(C2NC(=O)NC(C)=C2C(=O)OCCSC)cc1OC (stereo not given) | n | n | n | n
CCc1cccc2c(/C=N/NC(=O)c3n[nH]c(=O)c4ccccc34)c[nH]c12 | n | 47.2 | n | n
COc1ccccc1CNC(=O)c1ccc2cncc(-c3ccccc3)c2n1 | n | 65 | n | n
C=CCn1c(=NC(=O)c2ccccc2[N+](=O)[O-])sc2cc(NC(C)=O)ccc21 | n | 49 | n | n
CN(Cc1ccco1)C(=O)C(=O)Nc1ccc2nc3n(c(=O)c2c1)CCCCC3 | n | n | n | n
Oc1oc(-c2ccccc2Br)nc1/C=N/c1nccs1 | n | n | n | n
Cc1ccc2nc(/C(C#N)=C/c3cc([N+](=O)[O-])ccc3O)[nH]c2c1 | n | n | n | n
COc1ccc(-c2nc(NC3CCN(Cc4ccccc4)CC3)c3ncn(C(C)C)c3n2)cn1 | n | n | n | n
COc1cc(OC)cc(C(=O)N2CCN(Cc3cccc(Oc4ccccc4)c3)CC2)c1 | n | n | n | n
CNS(=O)(=O)c1cccc(C(=O)OCC(=O)c2cc(C)n(CC3CCCO3)c2C)c1 (stereo not given) | n | 57 | n | n
Cc1cc2ncn(CC3CCN(C(=O)c4ccccc4Br)CC3)c2cc1C | n | 40.2 | n | n
O=C(CN1C(=O)CSC1=O)c1ccc(Cl)cc1 | n | n | n | n
O=C(OCc1nc2ccccc2s1)c1ccc([N+](=O)[O-])cc1[N+](=O)[O-] | n | n | n | n
COc1ccc(OCC(O)Cn2c(C)nc3ccccc32)cc1 (stereo not given) | n | 44 | n | n
c1ccc(-c2nc(NCCCn3ccnc3)cc(-c3ccncc3)n2)cc1 | n | n | n | n
CC(CCCC(C)(C)O)NC(=O)c1cc(COc2ccc3ncccc3c2)on1 (stereo not given) | n | 33 | n | n
CN1CCN(CCCNc2ccnc3cc4ccccc4cc23)CC1 | n | 75.0 | n | n
Oc1ccc(C2=Nn3c(nnc3-c3ccc(Br)cc3)SC2)cc1O | n | 66 | n | n
CCCOc1ccc(/C=N/NC(=O)c2n[nH]c(=O)c3ccccc23)cc1OC | n | n | n | n
SMILES | GPR151 activ | TEAD-YAP block | FBW7 activator | MITF inh
O=C(NCc1nnc(SCc2ccccc2F)o1)c1ccc(F)cc1 | n | 61 | n | n
O=C(c1ccc(-n2cccc2)cc1)N1CCN(Cc2csc(-c3ccccc3)n2)CC1 | n | 60.0 | n | n
Cc1nc2ncnn2c(NCCc2ccccc2)c1C | n | 42 | n | n
CC(C)CCNC(=O)CN(C(=O)CCC(=O)Nc1ccccn1)c1ccc2c(c1)OCO2 | n | n | n | n
O=C(Nc1ccncc1)c1ccc(C(=O)c2ccccc2)cc1 | n | 55.3 | n | n
Cc1ccc(C2/C(=C(/O)c3ccc([N+](=O)[O-])cc3)C(=O)C(=O)N2CCCCCC(=O)O)cc1 (stereo not given) | n | n | n | n
COc1cc(OC)c(CN2CCN(Cc3ccc4c(c3)OCO4)CC2)cc1Br | n | n | n | n
CCN1C(=O)NC(c2cc(C)ccc2C)C(C(=O)OC)=C1C (stereo not given) | n | n | n | n
Cc1ccc(C2=NN(CCC(=O)NC3CCCC(C)C3C)C(=O)CC2)cc1 (stereo not given) | n | n | n | n
COc1cc(Nc2ncc(C)c(NCc3cccc(C(F)(F)F)c3)n2)cc(OC)c1OC | n | 54 | n | n
COc1cc(C(=O)Nc2ccc(O)cc2)cc(OC)c1OC | n | n | n | n
CN1CCN(C(=O)c2cc(-c3ccc(Br)cc3)on2)CC1 | n | n | n | n
Cn1cc(-c2cccc3cnc(NC4CCN(C(=O)N5CCCC5)C4)nc23)cn1 (stereo not given) | n | 39 | n | n
CCS(=O)(=O)c1ncc(Cl)c(C(=O)Nc2ccccc2Br)n1 | n | 36.3 | n | n
OCCNc1nc(N2CCOCC2)nc2c1ncn2-c1ccccc1 | n | 48 | n | n
COc1ccc(-c2coc3cc(O)ccc3c2=O)cc1 | n | 53! | n | n
O=C(CSCC(=O)N1CCCCC1)Nc1nc(-c2cccs2)cs1 | n | n | n | n
NC(=O)c1ccc(-c2nc3ccc(C(=O)NCc4ccccc4)cc3s2)cc1 | n | n | n | n
C=CCC1(CC=C)CCCN1C(=O)CC1C(=O)NCCN1Cc1ccccc1 (stereo not given) | n | n | n | n
O=C(N/N=C/c1cccc2ccccc12)c1ccncc1 | n | n | n | n
Clc1ccc(-c2cn3c4ccccc4nc3n2CCCNC2CCCCC2)cc1 | n | n | 3.1 | n
c1ccc(-n2cnc3c(Nc4ccc(N5CCOCC5)cc4)nc(Nc4ncccn4)nc32)cc1 | n | n | n | n
COc1ccc2cc(-c3nc4ccccc4[nH]3)c(=Nc3ccc(C(N)=O)cc3)oc2c1 | n | 66 | n | n
O=C1c2ccccc2C(=O)c2c(O)c([N+](=O)[O-])cc(O)c21 | n | n | n | n
COC(=O)c1ccc(-c2nc3cc(N)ccc3o2)cc1 | n | 72 | n | n
SMILES | GPR151 activ | TEAD-YAP block | FBW7 activator | MITF inh
CCOC(=O)N1CCc2c(sc(NC(=O)/C=C/c3ccccc3)c2C#N)C1 | n | 35 | n | n
CC(c1ccccc1)N1CC(O)=C(c2nc3ccccc3[nH]2)C1=N (stereo not given) | n | 54.8 | n | n
CN(C)S(=O)(=O)c1ccc(C(=O)Nc2c3c(nn2-c2ccc(Oc4ccccc4)cc2)CSC3)cc1 | n | n | n | n
CCCCOc1ccccc1/C=C1/C(=O)ON=C1c1ccccc1 | n | n | n | 68
CS(=O)(=O)NCc1nnc(SCc2ccc(F)cc2)n1-c1ccc(F)cc1 | n | n | n | n
CC(=O)N(C1=C(N(C)C)C(=O)c2ccccc2C1=O)c1cccc(F)c1 | n | 95 | n | n
O=C(CCc1ccc(S(=O)(=O)N2CCOCC2)cc1)N/N=C/c1ccc(O)c(O)c1O | n | n | n | 54
CN(C)c1ccc(-c2cnc3ccc(NCc4ccccn4)nn23)cc1 | n | n | n | n
O=C(Nc1ccc2c(c1)OCO2)N1CCC(c2nnc(C3CC3)s2)CC1 | n | n | 2.6 | n
FC(F)(F)COc1nc(N2CCCCC2)nc(N2CCN(c3ccccc3)CC2)n1 | n | n | n | n
COc1cc(CN2CCN(c3ccccc3OC)CC2)c([N+](=O)[O-])cc1OC | n | n | n | n
CCN(CC)c1ccc2cc(-c3nc(-c4ccccc4)cs3)c(=O)oc2c1 | n | n | n | n
Oc1c(/C=N/n2cnnc2)sc2ccccc12 | n | 72 | n | n
O=C(c1ccccc1)C(CO)c1nc2ccccc2[nH]c1=O (stereo not given) | n | n | n | n
COc1ccc(NC(=O)COc2ccc(C=C3C(=O)NC(=O)NC3=O)cc2)cc1 | n | n | n | n
N#Cc1c(N)sc2c1CCCCCCCCCC2 | n | n | n | n
Cc1ccc(C(C(=O)NC2CCCC2)N(C)C)cc1 (stereo not given) | n | n | n | n
